SMILES strings stand for the structures. About 79,000 compounds went through this panel and 15% of them were active in at least one assay; those are over-represented in the sample as a whole. A number with no mark means an inactive call. The source made the active and inactive calls. No stated cut-off is given here; in the data, active means growth inhibition above about 70%; inactive means the rest.

In PubChem BioAssay (NCI) one finds growth inhibition data, which are given here for 20 compounds.

Assay [1] is described as follows: NCI Yeast Anticancer Drug Screen. Data for the rad50 strain (AID 155).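 Further: 0% = growth of vehicle-only cultures of the same strain.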 As to conditions: S. cerevisiae rad50 strain growth inhibition; at 50.0 µM; hits give high values. The essentials: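 A DNA repair-deficient yeast mutant serves as the test organism; compound-induced growth inhibition is calculated against vehicle-treated cells.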
Assay [2] can be described thus: NCI Yeast Anticancer Drug Screen. Data for the mec2-1 strain (AID 157). The note with it: S. cerevisiae mec2-1 strain, at 50.0 µM, hits give high values. The essentials:
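Test agents were screened against the mec2-1 yeast strain, with defined DNA repair or cell cycle alteration. Growth was scored as inhibition against vehicle-only controls.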

A short description of assay [3]: NCI Yeast Anticancer Drug Screen. Data for the sgs1 mgt1 strain (AID 161).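 Further: 0% = growth of cultures given vehicle only.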 The note with it: S. cerevisiae sgs1 mgt1 strain, at 50.0 µM, hits give high values. An outline of the steps:
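Genetically altered yeast, compound exposure, growth inhibition relative to vehicle.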

Assay [4] can be described thus: NCI Yeast Anticancer Drug Screen. Data for the cln2 rad14 strain (AID 165).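 Further: 0% = growth equal to vehicle treated cultures.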 As to conditions: S. cerevisiae cln2 rad14 strain, at 50.0 µM, hits give high values. The essentials:
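Growth of compound-exposed yeast (cln2 rad14 genotype) measured and expressed as inhibition relative to vehicle.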

Assay [5] can be described thus: NCI Yeast Anticancer Drug Screen. Data for the bub3 strain (AID 167). The note with it: S. cerevisiae bub3 mutant strain, at 50.0 µM, hits give high values. An outline of the steps: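 Inhibition values come from growth of compound-treated mutant yeast normalised to vehicle-treated controls.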
A short description of assay [6]: NCI Yeast Anticancer Drug Screen. Data for the mlh1 rad18 strain (AID 175). As to conditions: S. cerevisiae mlh1 rad18 strain growth inhibition; at 50.0 µM; hits give high values. An outline of the steps:
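In this whole-cell yeast screen, a strain with altered DNA damage repair is challenged with compound, and its growth is measured against matched vehicle-treated controls.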

As to `COc1c(OCC(O)CN2CCCCC2)c2c(C)coc2c2ccoc12` (stereo not given), the growth inhibition is 34.5% in assay [1]; 18.6% in assay [2]; 16.1% in assay [3]; 9.25% in assay [4]; 4.15% in assay [5]; 23.1% in assay [6].
As to `OCC(O)C(O)C(O)CN=Cc1ccccc1O` (stereo not given), the growth inhibition was -7.45% in assay [1]; -2.25% in assay [2]; 10.4% in assay [3]; -7.8% in assay [4]; -1.15% in assay [5]; 12.3% in assay [6].
Consider `O=C1c2ccccc2-c2ccc3c4ccc5c6c(ccc(c7ccc1c2c73)c64)-c1ccccc1C5=O`, for which the growth inhibition was 25% in assay [1]; -5.4% in assay [2]; 11.1% in assay [3]; -30.4% in assay [4]; 5.75% in assay [5]; 18.4% in assay [6].
For the compound `CN(C)c1ccc(/C(=N\O)c2cc[n+](C)cc2)cc1`, the growth inhibition was -28.6% in assay [1]; -23.4% in assay [2]; -13.2% in assay [3]; -34.5% in assay [4]; -0.6% in assay [5]; 0.85% in assay [6].
As to `NC1=C(Br)C(=O)c2[nH]c(=O)[nH]c(=O)c2C1=O`, the growth inhibition was 18.8% in assay [1]; 7.6% in assay [2]; 24.4% in assay [3]; -4% in assay [4]; 7.15% in assay [5]; 20.6% in assay [6].
Regarding `O=C1Oc2cc3c(c4cccc1c24)O[C@H](c1ccccc1)[C@@H](c1ccccc1)[C@@H]3c1ccc(Cl)cc1`, the growth inhibition in assay [1] is -2.95%; in assay [2] it was 11.2%; in assay [3] it was -2.4%; in assay [4], -5.15%; in assay [5], 3.3%; in assay [6] it was 9.3%.
For `O=S(c1ccc(O)cc1)c1ccc(O)cc1`, the growth inhibition in assay [1] was -24.2%; in assay [2], -4.95%; in assay [3], 0.55%; in assay [4] it was 1.35%; in assay [5], -1.1%; in assay [6], -2.35%.
On to `O=c1cc(O)n2ncnc2[nH]1`, for which the growth inhibition was -4.3% in assay [1]; -23.6% in assay [2]; -21.8% in assay [3]; 3.05% in assay [4]; -12.6% in assay [5]; 9% in assay [6].
Consider `CCOC(=O)CNc1nnnn1C1OC(CO)C(O)C1O` (stereo not given), for which the growth inhibition in assay [1] is -2.05%; in assay [2], -13.1%; in assay [3] it was -11.4%; in assay [4] it was 11.7%; in assay [5] it was -12%; in assay [6], -19.6%.
With `COc1ccc2c(c1)OCC1=C2Oc2ccccc2C1`, the growth inhibition in assay [1] is 98.2% (active); in assay [2] it was 99.3% (active); in assay [3], 99.1% (active); in assay [4] it was 98.6% (active); in assay [5], 97.9% (active); in assay [6], 98.8% (active).
On to `CC(=O)OC(CCN(C)C)c1ccccc1` (stereo not given), for which the growth inhibition in assay [1] is -1.35%; in assay [2], -7.5%; in assay [3], 0.6%; in assay [4] it was -34.1%; in assay [5], 24%; in assay [6] it was -5.45%.
With `Cn1cc(/C=C\C(=O)O)c2ccccc21`, the growth inhibition in assay [1] is -10.7%; in assay [2], -0.6%; in assay [3] it was 6.7%; in assay [4] it was -35.2%; in assay [5] it was -26.9%; in assay [6], 6.4%.
Take `c1ccc2c(c1)C1OC2c2ccccc21`: the growth inhibition in assay [1] was -30.2%; in assay [2], -20.3%; in assay [3], -26.4%; in assay [4] it was -26.3%; in assay [5] it was -0.4%; in assay [6] it was -1.25%.
In the case of `CC(C)(O)CCc1ccccc1`, the growth inhibition in assay [1] is -7.75%; in assay [2], -29.3%; in assay [3], -14.2%; in assay [4] it was 14.8%; in assay [5], -19.3%; in assay [6] it was 6.6%.
For `CC(C)CCOC(=O)CC(CC(=O)OCCC(C)C)C(=O)OCCC(C)C`, the growth inhibition is 20.9% in assay [1]; -14.5% in assay [2]; 6.35% in assay [3]; 5.9% in assay [4]; -18.1% in assay [5]; 8.15% in assay [6].
For `CC(O)C(C)NC(C)C(C)O` (stereo not given), the growth inhibition in assay [1] is 0.4%; in assay [2], -0.35%; in assay [3] it was -30.8%; in assay [4], 15.3%; in assay [5] it was 12.1%; in assay [6] it was -2.85%.
As to `COC(=O)/C=C/C=C/C(=O)OC`, the growth inhibition in assay [1] is -4.85%; in assay [2], -1.7%; in assay [3] it was -2.6%; in assay [4], -41.9%; in assay [5], -30.1%; in assay [6], 3.85%.
In the case of `COC(=O)c1ccccc1NC(=O)N(c1ccccc1)c1ccccc1`, the growth inhibition in assay [1] was 1.35%; in assay [2], -3.45%; in assay [3], 14.4%; in assay [4], -12.2%; in assay [5], 17.8%; in assay [6], -1.55%.
In the case of `O=C(/C=C/c1cc2ccccc2o1)N1CCN(c2ccccn2)CC1`, the growth inhibition in assay [1] is 28.6%; in assay [2], 27.6%; in assay [3], 39.2%; in assay [4], 11.3%; in assay [5] it was 17.9%; in assay [6], 15.8%.
Consider `C/C(=N/NC(=O)c1ccccc1O)c1ccc(/C(C)=N\NC(=O)c2ccccc2O)c2nc3cc(C)c(C)cc3nc12`, for which the growth inhibition in assay [1] was -41.2%; in assay [2], -14.3%; in assay [3], -31.4%; in assay [4] it was 4.65%; in assay [5], 6.7%; in assay [6], -27.8%.
